{"source": "PubChem BioAssay (NCATS)", "experiment_in_all_cases": "Cytotoxic Profiling of Annotated Libraries Using Quantitative High-Throughput Screening (AID 1296008); note: nearly all actives have a fitted effect of over 60% in size", "details_in_all_cases": "Five cell lines viability, CellTiter-Glo ATP luminescence, 48-72 h; max response: hits give low values", "key": {"HEK293": {"system": "HEK293", "in_short": "(§1)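 Cells exposed to compounds for 48 or 72 hr at 37 degrees Celsius. Viability read as ATP-coupled luminescence with CellTiter-Glo after 10 min at room temperature.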"}, "NIH3T3": {"system": "NIH3T3", "in_short": "as §1"}, "HaCat": {"system": "HaCat", "in_short": "as §1"}, "KB-3-1": {"system": "KB-3-1", "in_short": "as §1"}}, "note": "Inconclusive results are not listed. Unmarked numbers belong to inactive results. Active and inactive are the calls of the source. Calls come from the whole dose curve; as a rule, active = well fitted inhibition curve with a large enough effect; inconclusive = small, poorly fitted or top-dose-only effect; inactive = flat fitted curve, though single readings scatter. % is set by controls: 0 for no effect and ±100 for the full control effect; potency is the fitted concentration of half-maximal effect."}
{"smiles": "C=C1C(=O)O[C@@H]2C3=C(C)CCC[C@]3(C)CC[C@@]12O", "values": [{"measurement": "Potency", "setting": "HEK293", "result": "8.2 µM (active)"}, {"measurement": "Potency", "setting": "NIH3T3", "result": "14.6 µM (active)"}]}
{"smiles": "Cn1ncnc1[C@H]1c2n[nH]c(=O)c3cc(F)cc(c23)N[C@@H]1c1ccc(F)cc1", "values": [{"measurement": "Potency", "setting": "HaCat", "result": "3.17 µM (active)"}, {"measurement": "max response", "setting": "KB-3-1", "result": -8.81, "unit": "%"}]}
{"smiles": "CC(C)CCNC(=O)[C@H](CC(C)C)NC(=O)[C@H]1O[C@@H]1C(=O)O", "values": [{"measurement": "max response", "setting": "HaCat", "result": -18.1, "unit": "%"}, {"measurement": "max response", "setting": "KB-3-1", "result": 2.67, "unit": "%"}]}
{"smiles": "O=C(NC1CCN(CCCCC2(C(=O)NCC(F)(F)F)c3ccccc3-c3ccccc32)CC1)c1ccccc1-c1ccc(C(F)(F)F)cc1", "values": [{"measurement": "Potency", "setting": "HEK293", "result": "11.6 µM (active)"}, {"measurement": "Potency", "setting": "NIH3T3", "result": "7.31 µM (active)"}]}
{"smiles": "CN1c2c(nc(N)[nH]c2=O)NC[C@@H]1CNc1ccc(C(=O)N[C@@H](CCC(=O)O)C(=O)O)cc1", "values": [{"measurement": "max response", "setting": "HaCat", "result": -4.13, "unit": "%"}, {"measurement": "outcome", "setting": "KB-3-1", "result": "inactive"}]}
{"smiles": "CC1=C(c2ccc(NC(=O)c3c(F)cccc3F)cc2)CN(c2nccs2)CC1", "values": [{"measurement": "max response", "setting": "HaCat", "result": -2.64, "unit": "%"}, {"measurement": "outcome", "setting": "KB-3-1", "result": "inactive"}, {"measurement": "max response", "setting": "NIH3T3", "result": -1.55, "unit": "%"}]}
{"smiles": "CN1CCN(C(=O)CN[C@@H]2C[C@H]2c2ccc(OCc3ccccc3)cc2)CC1", "values": [{"measurement": "max response", "setting": "HaCat", "result": -3.34, "unit": "%"}, {"measurement": "max response", "setting": "KB-3-1", "result": -22.7, "unit": "%"}, {"measurement": "max response", "setting": "NIH3T3", "result": -9.45, "unit": "%"}]}
{"smiles": "O=C([C@@H]1CCCN(c2ccc3[nH]c(C4(n5cc(Cl)cn5)CC4)nc3n2)C1)N1CCCC1", "values": [{"measurement": "max response", "setting": "HaCat", "result": -7.93, "unit": "%"}, {"measurement": "max response", "setting": "KB-3-1", "result": -11.1, "unit": "%"}, {"measurement": "max response", "setting": "NIH3T3", "result": -6.68, "unit": "%"}]}
{"smiles": "COc1cc2ncnc(Nc3cccc(I)c3)c2cc1OC", "values": [{"measurement": "Potency", "setting": "HaCat", "result": "4.61 µM (active)"}, {"measurement": "Potency", "setting": "KB-3-1", "result": "9.2 µM (active)"}, {"measurement": "outcome", "setting": "NIH3T3", "result": "inactive"}]}
{"smiles": "COc1ccc(Cl)c(Nc2ncnc3cc(OCC4CCN(C)CC4)c(OC)cc23)c1", "values": [{"measurement": "Potency", "setting": "HaCat", "result": "4.11 µM (active)"}, {"measurement": "max response", "setting": "KB-3-1", "result": 2.68, "unit": "%"}, {"measurement": "Potency", "setting": "NIH3T3", "result": "7.31 µM (active)"}]}
{"smiles": "C=C1C(=O)O[C@@H]2C[C@H](C)C3=CC(=O)[C@H](O)[C@@]3(C)C[C@H]12", "values": [{"measurement": "max response", "setting": "HaCat", "result": 1.47, "unit": "%"}, {"measurement": "max response", "setting": "KB-3-1", "result": 7.17, "unit": "%"}, {"measurement": "max response", "setting": "NIH3T3", "result": -23.3, "unit": "%"}]}
{"smiles": "O=C(NCCCCCCCCNC(=O)C(Cl)Cl)C(Cl)Cl", "values": [{"measurement": "max response", "setting": "HaCat", "result": -4.24, "unit": "%"}, {"measurement": "max response", "setting": "KB-3-1", "result": -9.66, "unit": "%"}, {"measurement": "max response", "setting": "NIH3T3", "result": -14.9, "unit": "%"}]}
{"smiles": "C=C1/C(=C/C=C2\\CCC[C@@]3(C)C2CCC3[C@H](C)/C=C/[C@@H](O)C2CC2)C[C@@H](O)C[C@@H]1O", "note": "(stereo partly drawn)", "values": [{"measurement": "max response", "setting": "HaCat", "result": -20.3, "unit": "%"}, {"measurement": "max response", "setting": "KB-3-1", "result": -9.38, "unit": "%"}, {"measurement": "max response", "setting": "NIH3T3", "result": -32.1, "unit": "%"}]}
{"smiles": "c1cc(NC2CCNCC2)nc(-c2cnc3ccccn23)c1", "values": [{"measurement": "Potency", "setting": "HaCat", "result": "3.66 µM (active)"}, {"measurement": "Potency", "setting": "KB-3-1", "result": "3.26 µM (active)"}, {"measurement": "Potency", "setting": "NIH3T3", "result": "5.8 µM (active)"}]}
{"smiles": "COc1cc(F)c(F)c(Nc2ccc(I)cc2F)c1NS(=O)(=O)C1(CC(O)CO)CC1", "note": "(stereo not drawn)", "values": [{"measurement": "Potency", "setting": "HaCat", "result": "14.6 µM (active)"}, {"measurement": "max response", "setting": "KB-3-1", "result": -14.8, "unit": "%"}, {"measurement": "Potency", "setting": "NIH3T3", "result": "5.17 µM (active)"}]}
{"smiles": "CCC(=O)N1CCOc2c(cc(-c3ccc(OC)c(OC)c3)cc2OC[C@H]2CCCN(C)C2)C1", "values": [{"measurement": "max response", "setting": "HaCat", "result": 3.21, "unit": "%"}, {"measurement": "max response", "setting": "KB-3-1", "result": -9.43, "unit": "%"}, {"measurement": "outcome", "setting": "NIH3T3", "result": "inactive"}]}
{"smiles": "O=c1[nH]c([C@@H]2CCCN2)nc2c1oc1ccc(Cl)cc12", "values": [{"measurement": "Potency", "setting": "HaCat", "result": "1.46 µM (active)"}, {"measurement": "max response", "setting": "KB-3-1", "result": -19.5, "unit": "%"}, {"measurement": "max response", "setting": "NIH3T3", "result": -23.2, "unit": "%"}]}
{"smiles": "CC(=O)Nc1cccc(-c2csc(Nc3cc(C)ccn3)n2)c1", "values": [{"measurement": "max response", "setting": "HaCat", "result": -25.9, "unit": "%"}, {"measurement": "max response", "setting": "KB-3-1", "result": -18.5, "unit": "%"}, {"measurement": "max response", "setting": "NIH3T3", "result": -21, "unit": "%"}]}
{"smiles": "Nc1nc(OCc2cc(Br)cs2)c2[nH]cnc2n1", "values": [{"measurement": "max response", "setting": "HaCat", "result": -1.07, "unit": "%"}, {"measurement": "outcome", "setting": "KB-3-1", "result": "inactive"}, {"measurement": "max response", "setting": "NIH3T3", "result": 2.13, "unit": "%"}]}
{"smiles": "COc1ccc(OC)c(-c2ccc(NC(=O)c3ccncc3F)cc2)c1", "values": [{"measurement": "max response", "setting": "HaCat", "result": -19.1, "unit": "%"}, {"measurement": "max response", "setting": "KB-3-1", "result": -12.6, "unit": "%"}, {"measurement": "max response", "setting": "NIH3T3", "result": 0.707, "unit": "%"}]}
{"smiles": "C=C1C(=O)O[C@@H]2[C@H]1CCC(C)=C(CCC(=O)O)[C@@]2(C)O", "values": [{"measurement": "max response", "setting": "HaCat", "result": 2.79, "unit": "%"}, {"measurement": "outcome", "setting": "KB-3-1", "result": "inactive"}, {"measurement": "max response", "setting": "NIH3T3", "result": -62.1, "unit": "%"}]}
{"smiles": "O=S(=O)(Nc1ccccc1N1CCCCC1)c1ccc(Cl)s1", "values": [{"measurement": "max response", "setting": "HaCat", "result": -19.5, "unit": "%"}, {"measurement": "max response", "setting": "KB-3-1", "result": -15.2, "unit": "%"}, {"measurement": "max response", "setting": "NIH3T3", "result": -6.22, "unit": "%"}]}
{"smiles": "O=C(NCCN1CCOCC1)c1cc2c(Oc3ccc(NC(=O)C4(C(=O)Nc5ccc(F)cc5)CC4)cc3)ccnc2[nH]1", "values": [{"measurement": "max response", "setting": "HaCat", "result": -28.8, "unit": "%"}, {"measurement": "max response", "setting": "KB-3-1", "result": 4.4, "unit": "%"}, {"measurement": "Potency", "setting": "NIH3T3", "result": "6.51 µM (active)"}]}
{"smiles": "CC[C@H](C(=O)Nc1ccccc1N1CCCC1)c1ccccc1", "values": [{"measurement": "max response", "setting": "HaCat", "result": -11.1, "unit": "%"}, {"measurement": "max response", "setting": "KB-3-1", "result": -2.95, "unit": "%"}, {"measurement": "max response", "setting": "NIH3T3", "result": -0.387, "unit": "%"}]}
{"smiles": "C/C=C(\\C)C(=O)O[C@H]1C[C@](C)(O)[C@H]2CC=C(C)[C@H]2[C@@H]2OC(=O)[C@H](C)[C@H]21", "values": [{"measurement": "max response", "setting": "HaCat", "result": 2.74, "unit": "%"}, {"measurement": "max response", "setting": "KB-3-1", "result": -0.753, "unit": "%"}, {"measurement": "max response", "setting": "NIH3T3", "result": 0.0048, "unit": "%"}]}
{"smiles": "C=CC(C)(C)C12CC3C(=O)N4C(CC5(C(C)(C)C=C)c6ccccc6NC45)C(=O)N3C1Nc1ccccc12", "note": "(stereo not drawn)", "values": [{"measurement": "Potency", "setting": "HaCat", "result": "11.2 µM (active)"}, {"measurement": "max response", "setting": "KB-3-1", "result": 3.74, "unit": "%"}, {"measurement": "max response", "setting": "NIH3T3", "result": 1.64, "unit": "%"}]}
